Experimental data reported in PubChem BioAssay (NCI).
Compounds without any hit were thinned out: in the full panel of roughly 83,000, 20% have a hit.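 For each line, cells grew in 96-well plates with the test compound present at a single concentration for 48 hours.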 Active and inactive are the calls of the source. The calls were made as follows: active = growth percent below 10; inactive = the rest.

Test system: MDA-MB-468 breast
Experiment: NCI-60 one-dose screen, 48 h (100 = growth as untreated, 0 = no growth, -100 = all killed)
Conditions: 10 µM unless noted

SMILES	growth
COc1cc(NC(=O)c2cncnc2Nc2ccc3c(ccn3Cc3ccccn3)c2)cc(OC)c1	15.6% (inactive)
Nc1nc(N)c2c(n1)NC(c1ccc(Cl)cc1)CC(c1ccc(Nc3nc(NCCO)nc(N4CCOCC4)n3)cc1)=N2 (stereo not given)	73.7% (inactive)
CCCSc1ccc2nc(NC(=O)OC)[nH]c2c1	-7.05% (active)
COc1ccc(-n2c(=O)n(-c3ccc(-c4nc5ccc(F)cc5s4)cc3)c(=O)c3cccnc32)cc1	121% (inactive)
S=C(Cc1ccc2c(c1)CCCC2)N1CCOCC1	105% (inactive)
C[C@]12CC[C@@H]3c4ccc(O)cc4CC[C@H]3[C@@H]1C[C@H](O)[C@@H]2O	87.1% (inactive)
COC(=O)/C=C1\SC(=Nc2ccc(C(F)(F)F)cc2)N(CCc2c[nH]c3ccccc23)C1=O	-66.3% (active)
Brc1ccc(-c2nnc3c4[nH]ccc4ncn23)cc1	104% (inactive)
CN(C1c2ccccc2Oc2ccccc21)S(=O)(=O)c1cc(Cl)ccc1Cl	18.9% (inactive)
C=CCOC1=CC(=O)c2ccccc2C1=O	29.2% (inactive)
COC(=O)c1nc(=S)[nH]c(C(=O)OC)c1C(=O)c1ccccc1	97.3% (inactive)
COc1cc2nc3cc([N+](=O)[O-])ccc3c(NCCNCC(C)O)c2cc1OC (stereo not given)	-45.6% (active)
COc1cc(C2CC(c3ccc(C)cc3)=NN2C=O)ccc1OCCN(C)C (stereo not given)	93.1% (inactive)
Clc1cccc(Cl)c1Nc1ccc2nnc(-c3ccncc3)n2n1	104% (inactive)
O=C1c2ccccc2C(=O)c2c(N=Nc3[nH]c(=S)[nH]c3O)cccc21	-4.9% (active)
CC(Br)C(Br)c1cc2c(cc1Br)OCO2 (stereo not given)	96.8% (inactive)
Cc1nc(N)[nH]c(=O)c1C	103% (inactive)
O=C(C=P(c1ccccc1)(c1ccccc1)c1ccccc1)c1ccc(Br)cc1	92% (inactive)
CNc1ccc(Br)cc1-c1n[nH]c(=O)[nH]c1=O	120% (inactive)
Cc1ccc2nc(NC(=O)CSC(=S)N3CCN(C)CC3)sc2c1	116% (inactive)

SMILES	growth
CCC(NC(c1cc2cccc3ccc4cccc1c4c32)c1nnnn1C(C)(C)C)C1CCCCC1 (stereo not given)	7.35% (active)
O=C(Nc1ccc(F)cc1)Nc1ccc(Br)c(C(F)(F)F)c1	-5.88% (active)
COc1ccc2nc3cc(Cl)ccc3c(Nc3ccc(O)c(CN4CCCC4)c3)c2c1	-35.9% (active)
Cn1ncc2c(=O)nc3c(-c4ccccc4)n[nH]n3c21	101% (inactive)
COc1ccc(C(=O)c2cc(OC)c(OC)c(OC)c2)cc1OC(=O)CCl	63.4% (inactive)
O=C(NCCN1CCCC1)n1cc(-c2ccncc2)c(-c2cc(O)cc(Cl)c2)n1	75.8% (inactive)
COc1ccc(NC(=O)c2sc3nc(C)c(C(O)c4ccccc4)cc3c2N)cc1 (stereo not given)	14.1% (inactive)
CC1CCc2c(sc3nc(SCC(=O)N/N=C/c4ccc(Cl)cc4)n(-c4ccccc4)c(=O)c23)C1 (stereo not given)	85.6% (inactive)
COc1cc2cc(C(=O)Nc3ccccc3)c(N)nc2cc1OC	-81.5% (active)
COc1cc(OC)cc(-c2n/c(=C\c3c(O)[nH]c4ccc(Cl)cc34)cc3c2=Nc2ccccc2-3)c1	98.1% (inactive)
CN1CCN(c2nc(NCCCCNc3ccnc4cc(Cl)ccc34)c3ccccc3n2)CC1	62.4% (inactive)
COc1ccc(-c2c(N)n[nH]c2-c2cc(OC)c3c(c2)OCCO3)cc1	71.7% (inactive)
CCN(CC)CCCC(C)Nc1ccnc2cc(Cl)c(SCc3ccccc3)cc12 (stereo not given)	-88.5% (active)
COc1cc(N2C(=O)c3nccnc3C2=O)cc(OC)c1OC	115% (inactive)
COc1cc(Cn2c(SCC(=O)Nc3ccc(Cl)cc3)nc3ccccc3c2=O)cc(OC)c1OC	47.1% (inactive)
O=C1NC(=O)C(c2ccccc2)O1 (stereo not given)	106% (inactive)
O=C(Nc1cccc(C(F)(F)F)c1)N1CCN(c2cc(-c3cn(-c4ccccc4)nc3-c3cccc(O)c3)ccn2)CC1	32.5% (inactive)
C/C(=N/N=C(N)N)c1ccc(N)cc1	75.5% (inactive)
Sc1ccc(Nc2c3ccccc3nc3ccccc23)cc1	44.1% (inactive)
O=c1c2c(=NCCCN3CCCC3)cc3c(=O)n(CCCN4CCCC4)c(=O)c4c(NCCCN5CCCC5)cc(c(O)n1CCCN1CCCC1)c2c4-3	-62.2% (active)
